Measured values reported in PubChem BioAssay.

target: NADPH oxidase 2 (Homo sapiens) (UniProt P04839); test: compounds shifting NOX2 Amplex Red fluorescence – cell-based, HEK293-NOX2, PMA-stimulated, NOX inhibitor project, primary screen (AID 1159); settings: 45 min, higher = more signal, called active from +8 up or from −8 down; also: test concentration not given here
Sequence (P04839 whole entry, looked up): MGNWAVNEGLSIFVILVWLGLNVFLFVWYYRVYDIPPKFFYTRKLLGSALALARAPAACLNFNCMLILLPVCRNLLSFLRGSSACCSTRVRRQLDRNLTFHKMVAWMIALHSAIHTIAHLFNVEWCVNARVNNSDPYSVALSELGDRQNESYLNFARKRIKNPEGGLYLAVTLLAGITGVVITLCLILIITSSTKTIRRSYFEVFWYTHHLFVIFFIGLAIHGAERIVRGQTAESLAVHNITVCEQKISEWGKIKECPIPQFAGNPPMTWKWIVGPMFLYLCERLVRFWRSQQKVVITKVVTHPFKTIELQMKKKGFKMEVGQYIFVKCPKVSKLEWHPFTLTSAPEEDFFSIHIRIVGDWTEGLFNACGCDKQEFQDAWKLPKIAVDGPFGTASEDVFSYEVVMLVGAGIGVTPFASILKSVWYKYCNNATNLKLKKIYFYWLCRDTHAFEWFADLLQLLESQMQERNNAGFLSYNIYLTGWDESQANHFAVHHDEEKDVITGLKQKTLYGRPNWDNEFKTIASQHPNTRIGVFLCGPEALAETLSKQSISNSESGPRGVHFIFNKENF

z-score, inactive:
C=CCOC(=O)[C@@H]1[C@H]2C(=O)O[C@H](c3ccccc3)[C@H](c3ccccc3)N2[C@H](c2ccc(OCCOC(=O)[C@H]3C[C@H]4C(=O)N5CCC[C@H]5C(=O)N4[C@H]3c3ccc(O)cc3)cc2)[C@@]12C(=O)Nc1ccccc12 1.56, C[C@@H]1CC[C@H]2C(=O)N3[C@@H](CC[C@@H](C)[C@@H]3c3cccc(N4CCOCC4)c3)C(=O)N2[C@H]1c1cccc(N2CCOCC2)c1 1.07, COc1ccc(-c2ccccc2[C@@H]2N[C@H](C(=O)O)CC[C@H]2C)cc1 0.653, CN1CCC(CCCO)=CC1C1CC1 (stereo unspecified) 0.575, C=CCC(OC(C)=O)[C@@H]1[C@@H](N(Cc2cc3ccccc3o2)C(=O)c2ccc(C)cc2)c2cc(OCCCO)ccc2N1C(=O)c1ccc2ccccc2n1 (stereo partly specified) 0.12, C[C@H]1COC(=O)[C@H](Cc2ccccc2)NC(=O)[C@@H](C)COC(=O)[C@H](Cc2ccccc2)NC1=O 0.915, CCN1C(C)=C(C(=O)OC)[C@@H](c2ccccc2)N2C(=O)[C@@]3(C(=O)OC)O[C@@]12[C@@H]1C(=O)N(c2ccccc2)C(=O)[C@@H]13 -0.816, CCCC/C=C/[C@H]([C@@H](O)Cc1ccccc1)N(CC#Cc1ccccc1)Cc1ccccc1Br -0.424, Cc1ccc(S[C@]2(C(=O)NCCCN(C)C)CC(=O)N(C3CCCCC3)[C@@H]2c2ccc(CO)cc2I)cc1 -4.81, CO[C@@H]1COC(=O)[C@H](C)NC(=O)CC=C[C@@H](C)[C@H](NS(=O)(=O)c2ccc(C)cc2)COC(=O)CC=C[C@@H]1C 0.564, C=CCNC(=O)[C@H]1[C@@H]2C(=O)O[C@@H](c3ccccc3)[C@@H](c3ccccc3)N2[C@@H](c2ccccc2OCCO)[C@]12C(=O)N(C(=O)OCCOC)c1ccc(C#CCC(C(=O)OC)C(=O)OC)cc12 0.819, CC(=O)NCCCC[C@@H]1NC(=O)[C@@H]2C[C@H](C(=O)NCCCCCCN(C)C)[C@H](c3ccc(O)cc3)N2C1=O -0.498, O=C(NCC(O)CO)[C@]1(Cc2ccccc2)N=C(c2ccc(OCCCO)cc2)O[C@@H]1c1ccccc1 (stereo partly specified) 0.489, C[C@H]1NC(=O)[C@@H](C)NC(=O)[C@@]23C(=O)N[C@@H](Cc4ccccc4)C2[C@H](C)[C@@]2(C)O[C@H]2C3/C=C/C/C=C\CNC1=O (stereo partly specified) 0.248, CC(C)N1CC=CC23O[C@@H]4/C=C\CCCOC(=O)C4[C@H]2C(=O)N(CCO)[C@@H]3C1=O (stereo partly specified) 1.23, C=CC[C@]1(C(=O)O)N=C(c2ccc(OCCCO)cc2)O[C@H]1c1ccccc1 -0.343, CC(C)CNC(=O)[C@@]1(C)c2ccccc2C(=O)N(Cc2ccc(OC(F)(F)F)cc2)[C@H]1c1ccc(CO)cc1 -0.201, CO[C@H]1COC(=O)[C@H](Cc2ccccc2)NC(=O)CC=C[C@@H](C)[C@H](OC)COC(=O)CC=C[C@@H]1C -3.05, C=C(COC)/C(=C/C[C@@H](OC(=O)c1ccncc1)c1ccc(OCCO)cc1)c1cc(C(=O)OC)ccc1OC 1.98, CSCC[C@@H]1NC(=O)CC=C[C@@H](C)COC(=O)[C@H](CCSC)NC(=O)CC=C[C@@H](C)COC1=O -1.26, O=C1OCC=C[C@H]2OC34C=CCN(Cc5ccccc5)C(=O)[C@H]3N(CCCCCO)C(=O)[C@@H]4[C@@H]12 (stereo partly specified) 2.15, Cc1ccc(S[C@]2(C(=O)NCCN3CCOCC3)CC(=O)N(C3Cc4ccccc4C3)[C@@H]2c2ccc(CO)cc2I)cc1 2.05, COC(=O)C[C@H]1O[C@]2(C(=O)N(C)c3ccccc32)[C@@H](C)[C@@H]1[Si](C)(C)c1ccc(OC)cc1 0.0822, CC/C=C/C(=O)N(C[C@@H]1CCCO1)[C@@H]1CC(C(=O)NCCO)=C[C@H](Oc2c(I)cc(CO)cc2OC)[C@H]1O -0.425, C=C[C@H](OC)[C@@H](OC(=O)Nc1ccc(SC)cc1)c1ccc(OC)c(O)c1 -2.57, CN1C2C=C(c3ccc(CO)cc3)C(C3C(=O)N(C(N)=O)C(=O)C32)C1c1cccs1 (stereo unspecified) 1.57, C=CCN(C(=O)C1N(c2ccc(CCO)cc2)C(=O)C2C(C(=O)O)C3C=CC21O3)C(C)(C)C (stereo unspecified) 1.9, C=CCC1=C[C@H]2[C@H]([C@@H]3C=C[C@]2(CC=C)C(=O)[C@]32CO2)[C@@]2(CO2)C1=O -0.0349, Cc1ccc(S[C@]2(C(=O)O)CC(=O)N(Cc3ccccc3)[C@@H]2c2ccc(CO)cc2)cc1 -0.198, CCCNC(=O)[C@@H]1c2ccccc2C(=O)N(Cc2cc(F)cc(C(F)(F)F)c2)[C@H]1c1ccc(CO)cc1 1.2, O=C1c2ccccc2[C@](Cc2ccccc2I)(C(=O)O)[C@H](c2ccc(CO)cc2)N1C1CCCCC1 1.06, [N-]=[N+]=NCc1ccccc1C[C@]1(C(N)=O)N=C(c2ccc(OCCCO)cc2)O[C@H]1c1ccccc1CN=[N+]=[N-] -1.06, CO[C@H]1COC(=O)[C@H](C)NC(=O)CC=C[C@@H](C)[C@H](NS(=O)(=O)c2ccc(C)cc2)COC(=O)[C@@H](OCc2ccccc2)C=C[C@@H]1C 1.4, COC(=O)c1c(CC[C@@H](CO)NC(=O)N[C@H](Cn2cc(-c3cncn3C)nn2)C(C)C)oc(C(C)=O)c1C(=O)OC -1.33, C=C(COC)/C(=C/C[C@@H](OC(C)=O)c1cccc(OCCO)c1)c1cc(C(=O)OC)ccc1OC 1.51, CC(C)[Si]1(C(C)C)O[C@@H](c2ccccc2)c2cc(C3CC3)nc(-c3ccc(Oc4ccccc4)cc3)c21 1.06
